Drawing on PubChem BioAssay (Tox21), this text covers Potency and activation for 48 compounds.

Molecules are shown by their SMILES. Records with an inconclusive call do not appear. A call without a number means that no potency is given here. Values without a mark were called inactive. Active and inactive are the calls of the source. Calls follow the shape of the full dose curve.

For the test, the target named is Beta-2 adrenergic receptor (Homo sapiens) (UniProt P07550). The experiment in a line: Adrenergic beta2 receptor (ADRB2) small molecule agonists, cell-based qHTS assay (AID 1963593).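 As to activation: CHO cells stably overexpressing human ADRB2.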 The note with it: CHO-ADRB2 cells, cAMP HTRF, 30 min; series mostly up to 92.4 µM. The essentials:
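CHO cells stably over-expressing ADRB2 were plated overnight at 37C, then dosed with compounds plus a stimulation mix containing 100uM IBMX and 25uM Ro-20-1724 for 0.5hr at room temperature. cAMP was measured by HTRF competition, 1hr.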
(In qHTS, concentration-response curves come from the screen itself.)
Potency is read from the fitted curve at half-maximal effect.

Chain of Beta-2 adrenergic receptor (Homo sapiens) (P07550 whole entry, looked up): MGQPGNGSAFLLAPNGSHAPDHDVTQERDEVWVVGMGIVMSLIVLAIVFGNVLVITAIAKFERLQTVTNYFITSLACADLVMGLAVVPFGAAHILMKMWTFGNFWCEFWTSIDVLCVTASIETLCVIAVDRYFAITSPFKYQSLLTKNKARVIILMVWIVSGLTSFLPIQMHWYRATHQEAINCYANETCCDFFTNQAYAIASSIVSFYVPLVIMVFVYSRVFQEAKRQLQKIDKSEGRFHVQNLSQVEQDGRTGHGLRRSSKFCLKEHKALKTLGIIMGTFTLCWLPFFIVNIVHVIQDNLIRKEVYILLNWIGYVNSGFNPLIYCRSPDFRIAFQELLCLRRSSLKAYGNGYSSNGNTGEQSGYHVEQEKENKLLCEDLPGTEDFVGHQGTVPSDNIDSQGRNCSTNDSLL

For `FC(F)OC(F)(F)C(F)Cl` (stereo not drawn), the Potency result was “inactive”.

With `CCCSC(=O)N(CCC)CCC`, the Potency entry is “inactive”.

In the case of `CC(C)(C)c1ccc(CSc2cnn(C(C)(C)C)c(=O)c2Cl)cc1`, the Potency entry is “inactive”.

As for `CCC1(c2ccccc2)C(=O)N=C(O)NC1=O` (stereo not drawn), the Potency entry was “inactive”.

Take `C=CC(=O)OCC(COC(=O)C=C)(COC(=O)C=C)COC(=O)C=C`: the Potency was 24.3 µM (active).

As to `CSCCCN=C=S`, the Potency entry is “inactive”.

In the case of `CCOC(=O)NC(=S)Nc1ccccc1NC(=S)NC(=O)OCC`, the Potency result was “inactive”.

Consider `CCCCC(=O)Cl`, for which the Potency entry was “inactive”.

For `C[N+]1(C)[C@@H]2CC[C@H]1CC(OC(=O)C(CO)c1ccccc1)C2` (stereo partly drawn), the Potency result was “inactive”.

Turning to `NC(=O)C(Cl)Cl`, the Potency result was “inactive”.

With `C[N+](C)(C)CCOC(=O)C(O)(c1ccccc1)c1ccccc1`, the Potency result was “inactive”.

In the case of `CC/C(=N\OC/C=C/Cl)C1=C(O)CC(C2CCOCC2)CC1=O` (stereo not drawn), the Potency entry is “inactive”.

In the case of `CCN(C(C)=O)c1cccc(-c2ccnc3c(C#N)cnn23)c1`, the Potency result was “inactive”.

Regarding `CC(Cc1ccccc1)NCCCCl` (stereo not drawn), the Potency entry was “inactive”.

For the compound `Cn1cc(C2=C(c3cn(C4CCN(Cc5ccccn5)CC4)c4ccccc34)C(=O)NC2=O)c2ccccc21`, the Potency result is “inactive”.

As to `CSSC`, the Potency result was “inactive”.

`COC(=O)N(C(=O)N1CO[C@@]2(C(=O)OC)Cc3cc(Cl)ccc3C2=N1)c1ccc(OC(F)(F)F)cc1`: the Potency result is “inactive”.

For the compound `CC(C)[N+](=O)[O-]`, the Potency result is “inactive”.

For the compound `CCN(CC)C(=O)Cl`, the Potency entry was “inactive”.

In the case of `O=C(CBr)Nc1ccc(Cl)cc1C(=O)c1ccccc1F`, the Potency result is “inactive”.

`CC(=O)OCC1=C(C(=O)O)N2C(=O)[C@@H](N)[C@H]2SC1`: the activation is 15.1% [at 19 µM].

`COP(=O)(OC)O/C(=C\Cl)c1cc(Cl)c(Cl)cc1Cl`: the Potency result was “inactive”.

On to `ClCC(Cl)Cl`, for which the Potency entry is “inactive”.

With `COP(N)(=S)Oc1ccccc1C(=O)OC(C)C` (stereo not drawn), the Potency entry is “inactive”.

Consider `O=C=Nc1ccc(Cl)cc1`, for which the Potency result is “inactive”.

Turning to `N#CSCc1ccccc1`, the Potency entry was “inactive”.

As for `CCCCC(CC)COC(=O)OOC(C)(C)C` (stereo not drawn), the Potency result is “inactive”.

Take `CC1=C(C(=O)O)N2C(=O)[C@@H](N)[C@H]2SC1`: the activation was 0.75% [at 19 µM].

Turning to `CCOP(=S)(OCC)SCS(=O)(=O)CC`, the Potency result was “inactive”.

`CC(CC(C(N)=O)(c1ccccc1)c1ccccc1)N(C)C` (stereo not drawn): the Potency result is “inactive”.

For the compound `Nc1ccc(Cl)cc1C(=O)c1ccccc1F`, the Potency result is “inactive”.

Consider `COc1cc(Cl)c(OC)cc1Cl`, for which the Potency result is “inactive”.

As for `CNP(=O)(OC)Oc1ccc(C(C)(C)C)cc1Cl` (stereo not drawn), the Potency result was “inactive”.

In the case of `OC(Cn1cncn1)(c1ccc(F)cc1)c1ccccc1F` (stereo not drawn), the Potency entry is “inactive”.

As to `OC(c1ccccc1)(c1ccccc1)C1CCNCC1`, the Potency entry was “inactive”.

For the compound `CC(C)[C@H](C(=O)O[C@H](C#N)c1cccc(Oc2ccccc2)c1)c1ccc(Cl)cc1`, the Potency entry was “inactive”.

On to `CC(=O)CCc1ccc2c(c1)OCO2`, for which the Potency result was “inactive”.

Take `O=C(O)c1cc(I)cc(I)c1I`: the Potency result was “inactive”.

For `CCCOc1nn(C(=O)NS(=O)(=O)c2ccccc2C(=O)OC)c(=O)n1C`, the Potency result is “inactive”.

On to `CC1N=C(N)OC1c1ccccc1` (stereo not drawn), for which the Potency result is “inactive”.

In the case of `CCC[N+](CCC)(CCC)CCC`, the Potency result is “inactive”.

Turning to `N#C/C(N)=C(/N)C#N`, the Potency entry was “inactive”.

`CCOP(=O)(OCC)O/C(=C/Cl)c1ccc(Cl)cc1Cl`: the Potency entry was “inactive”.

As to `COc1ccc([N+](=O)[O-])cc1O`, the Potency entry is “inactive”.

`O=CCCl`: the Potency result is “inactive”.

As for `C=CCC1([C@H](C)CCC)C(=O)NC(=O)NC1=O`, the Potency entry is “inactive”.

Take `COc1ccc(-c2ccccc2)cc1NNC(=O)OC(C)C`: the Potency entry was “inactive”.

Turning to `COP(=S)(OC)Oc1c(Cl)cc(C)cc1Cl`, the Potency entry was “inactive”.
